In PubChem BioAssay (NCATS):
Results filed as inconclusive are left out. Calls of active or inactive are those of the source. The call rests on the fitted dose curve; in most records, active means well fitted curve in the direction sought with a large enough effect; inconclusive means small, poorly fitted or top-dose-only effect, or another doubt; inactive means no such curve, though single readings can be large; an effect the other way counts as inactive or inconclusive. Where a SMILES comes first, the peptide text is derived from it. Bridges are numbered along the chain shown (N, C = ends). [ ]: non-standard residue; d: D form. hArg = N=C(N)NCCCC[C@H](N)C(=O)O; Mpa = O=C(O)CCS

These compounds were tested against ATP-dependent 6-phosphofructokinase (Trypanosoma brucei brucei) (UniProt O15648) (assay: qHTS Assay to Find Inhibitors of T. brucei phosphofructokinase: hit validation (AID 492961;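 further: luminescence reports ADP formed as PFK phosphorylates fructose-6-phosphate with ATP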)). Conditions: T. brucei PFK, ADP-Glo luminescence; series mostly up to 51.4 µM; activity change, negative = inhibition: at the top concentration.
Method in brief: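 Compounds titrated; %activity normalized to 0x and 1x enzyme controls, curve-fitted. Readout: ADP-Glo luminescence after 45 min room-temperature reaction of 1.25 nM PFK, 0.1 mM ATP, 0.5 mM F6P, pH 8.0.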
On the % scale 0 is the no-effect control and ±100 the full control effect.

ATP-dependent 6-phosphofructokinase (Trypanosoma brucei brucei), sequence (O15648 whole entry, looked up): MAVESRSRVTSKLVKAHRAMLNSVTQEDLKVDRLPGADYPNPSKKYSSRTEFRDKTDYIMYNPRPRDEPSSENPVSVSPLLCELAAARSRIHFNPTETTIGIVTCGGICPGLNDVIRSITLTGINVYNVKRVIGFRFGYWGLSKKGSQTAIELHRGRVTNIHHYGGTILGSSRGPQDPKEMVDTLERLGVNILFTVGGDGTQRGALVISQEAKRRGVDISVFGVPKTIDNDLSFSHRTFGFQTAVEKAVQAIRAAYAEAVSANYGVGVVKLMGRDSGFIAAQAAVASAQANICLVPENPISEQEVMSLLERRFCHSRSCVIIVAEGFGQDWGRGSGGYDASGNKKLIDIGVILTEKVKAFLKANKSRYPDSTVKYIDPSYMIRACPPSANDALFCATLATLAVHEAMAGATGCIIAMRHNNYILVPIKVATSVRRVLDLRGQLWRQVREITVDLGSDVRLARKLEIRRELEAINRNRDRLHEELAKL

SMILES | activity change, negative = inhibition
CN1CCCN=C1COC(=O)C(O)(c1ccccc1)C1CCCCC1 (stereo not drawn) | -1.69% (inactive)
COc1ccccc1Oc1c(NS(=O)(=O)c2ccc(C(C)(C)C)cc2)nc(-c2ncccn2)nc1OCCO | 6.24% (inactive)
C[C@@H](N)C(=O)O | 5.45% (inactive)
NCC1CCC(C(=O)Oc2ccc(CCC(=O)O)cc2)CC1 (stereo not drawn) | -3.81% (inactive)
Cc1ncc(CO)c(CN)c1O | 8.7% (inactive)
CCCCCCCCCCCCCCCCC(C(=O)O)C(O)(CC(=O)O)C(=O)O (stereo not drawn) | 3.37% (inactive)
O=C(O)CCC(=O)O | 4.36% (inactive)
CCCNC(C)(C)COC(=O)c1ccccc1 | 4.52% (inactive)
O=C(O)Cc1cn(-c2ccccc2)nc1-c1ccc(Cl)cc1 | 0.907% (inactive)
NS(=O)(=O)c1ccc(NC(=O)CCC(=O)O)cc1 | -3.93% (inactive)
NNC(=O)CP(=O)(c1ccccc1)c1ccccc1 | 0% (inactive)
COc1ccc(C(=O)N2CCN(CC(=O)N3CCOCC3)CC2)cc1 | 0% (inactive)
Cc1onc(-c2ccccc2)c1-c1ccc(S(N)(=O)=O)cc1 | -0.208% (inactive)

These compounds were tested against Ubiquitin carboxyl-terminal hydrolase 1 (Homo sapiens) (UniProt O94782) (assay: Inhibitors of USP1/UAF1: Pilot qHTS (AID 504865; further: nearly all actives have a fitted effect of over 35% in size; further: potency means the concentration at half of the fitted maximal effect;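 on activity change, negative = inhibition: rhodamine fluorescence freed from ubiquitin-rhodamine substrate followed over time; top concentration of the series differs between compounds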)). Conditions: purified USP1/UAF1, Ub-rhodamine cleavage fluorescence; series mostly up to 114 µM; activity change, negative = inhibition: at the top concentration.
Method in brief: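 USP1/UAF1 complex (1nM) preincubated with compound 15 min at room temperature, then Ub-Rho substrate (150nM final) added. Fluorescence read kinetically at 480/540 nm, 6 reads every 60 seconds. Buffer: 50mM HEPES pH 7.8, 0.5mM EDTA, 0.1 mg/ml BSA, 1mM TCEP, 0.01% Tween-20.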

Ubiquitin carboxyl-terminal hydrolase 1 (Homo sapiens), sequence (O94782 whole entry, looked up): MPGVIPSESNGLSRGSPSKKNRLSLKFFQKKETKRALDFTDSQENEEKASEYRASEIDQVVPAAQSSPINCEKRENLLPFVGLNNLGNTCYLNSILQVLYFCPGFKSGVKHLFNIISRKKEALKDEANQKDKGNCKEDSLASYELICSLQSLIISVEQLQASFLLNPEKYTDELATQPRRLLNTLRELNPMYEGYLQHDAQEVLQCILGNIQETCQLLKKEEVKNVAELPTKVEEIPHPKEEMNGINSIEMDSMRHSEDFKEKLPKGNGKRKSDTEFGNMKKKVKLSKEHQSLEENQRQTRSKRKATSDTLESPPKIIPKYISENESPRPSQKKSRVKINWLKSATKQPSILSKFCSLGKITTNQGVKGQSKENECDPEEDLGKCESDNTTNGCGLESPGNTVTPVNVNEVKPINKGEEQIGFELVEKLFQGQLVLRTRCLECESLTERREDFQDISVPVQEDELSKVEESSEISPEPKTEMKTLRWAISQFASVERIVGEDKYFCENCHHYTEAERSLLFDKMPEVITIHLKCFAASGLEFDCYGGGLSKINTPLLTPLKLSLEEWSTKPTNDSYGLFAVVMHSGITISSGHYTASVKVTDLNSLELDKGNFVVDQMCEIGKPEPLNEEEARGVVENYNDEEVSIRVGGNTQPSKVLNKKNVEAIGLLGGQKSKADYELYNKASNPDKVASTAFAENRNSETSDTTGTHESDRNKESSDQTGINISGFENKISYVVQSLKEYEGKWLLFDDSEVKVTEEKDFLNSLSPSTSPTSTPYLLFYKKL

SMILES | activity change, negative = inhibition | Potency
NC(=O)[C@@H]1CSSCCC(=O)N[C@@H](CCCCN=C(N)N)C(=O)NCC(=O)N[C@@H](CC(=O)O)C(=O)N[C@@H](Cc2c[nH]c3ccccc23)C(=O)N2CCC[C@H]2C(=O)N1 ([Mpa][hArg]GDWPC-NH2; disulfide 1-7) | -13% (inactive) | 
O=C(O)CCCCC1CCSS1 (stereo not drawn) | 3.49% (inactive) | 
CC(=O)NS(=O)(=O)c1ccc(N)cc1 |  | inactive
CN1CCCN=C1COC(=O)C(O)(c1ccccc1)C1CCCCC1 (stereo not drawn) | 3.18% (inactive) | 
COc1ccccc1Oc1c(NS(=O)(=O)c2ccc(C(C)(C)C)cc2)nc(-c2ncccn2)nc1OCCO | -2.26% (inactive) | 
C[C@@H](N)C(=O)O |  | inactive
NCC1CCC(C(=O)Oc2ccc(CCC(=O)O)cc2)CC1 (stereo not drawn) | -12.6% (inactive) | 
Cn1c([N+](=O)[O-])cnc1COC(N)=O | -12.5% (inactive) | 
O=C(CCBr)N1CCN(C(=O)CCBr)CC1 | -12.4% (inactive) | 
COc1nccnc1NS(=O)(=O)c1ccc(N)cc1 | 0.411% (inactive) | 
CC(=O)N[C@@H](CC(C)C)C(=O)O | -0.611% [at 54.9 µM] (inactive) | 
C[n+]1ccccc1/C=N/O | -4.18% (inactive) | 
CCCCOC(=O)c1ccc(N)cc1 |  | inactive
Cn1c(=O)c2c(ncn2CCO)n(C)c1=O |  | inactive
NS(=O)(=O)c1ccc(C(=O)O)cc1 | -8.41% (inactive) | 
Cc1cccc(Nc2ccccc2C(=O)O)c1C |  | inactive
Cc1ncc(CO)c(CN)c1O | 4.92% (inactive) | 
CCCCCCCCCCCCCCCCC(C(=O)O)C(O)(CC(=O)O)C(=O)O (stereo not drawn) |  | 22.4 µM (active)

SMILES | activity change, negative = inhibition | Potency
Cc1ccsc1/C=C/C1=NCCCN1C | -5.44% (inactive) | 
O=C(O)CCC(=O)O | 1.57% (inactive) | 
O=C(O)c1ccccc1C(=O)Nc1ccc(S(=O)(=O)Nc2nccs2)cc1 |  | inactive
CCCNC(C)(C)COC(=O)c1ccccc1 | 1.93% [at 54.9 µM] (inactive) | 
OC(CCN1CCCC1)(c1ccccc1)C1CCCCC1 (stereo not drawn) | -6.97% (inactive) | 
Cc1c(N(C)C)c(=O)n(-c2ccccc2)n1C |  | inactive
C/C=C/C(=O)N(CC)c1ccccc1C | -10.2% (inactive) | 
O=C(O)Cc1cn(-c2ccccc2)nc1-c1ccc(Cl)cc1 | -14.3% (inactive) | 
O=C(O)CCCc1ccccc1 | -6.15% (inactive) | 
NC(=O)NC1NC(=O)NC1=O (stereo not drawn) | -1.63% (inactive) | 
NS(=O)(=O)c1ccc(NC(=O)CCC(=O)O)cc1 | -1.94% (inactive) | 
C[N+]1(C)CCCC(OC(=O)C(O)(c2ccccc2)c2ccccc2)C1 (stereo not drawn) | -6.88% (inactive) | 
NNC(=O)CP(=O)(c1ccccc1)c1ccccc1 | -0.971% (inactive) | 
C[C@@H]1O[C@@H](OC[C@H]2O[C@@H](Oc3c(-c4ccc(O)c(O)c4)oc4cc(O)cc(O)c4c3=O)[C@H](O)[C@@H](O)[C@@H]2O)[C@H](O)[C@H](O)[C@H]1O | -15.2% (inactive) | 
COc1ccc(C(=O)N2CCN(CC(=O)N3CCOCC3)CC2)cc1 | 2.18% (inactive) | 
Cc1onc(-c2ccccc2)c1-c1ccc(S(N)(=O)=O)cc1 | -8.41% (inactive) | 
CC1CCc2cc(F)cc3c(=O)c(C(=O)O)cn1c23 (stereo not drawn) | -1.07% (inactive) | 
